Consider 9 compounds from PubChem BioAssay (NCI).

This is part of a sample that, as a whole, favours compounds with a hit. Of some 83,000 tested, about 20% had one in any assay.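 The endpoint reported here, percent growth, reads 100 for growth as untreated, 0 for no net growth and -100 for all cells dead.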 Values without a mark were called inactive. Activity calls are given as the source filed them. Rule for the calls: active = growth percent below 10; inactive = the rest.

Test systems include NCI-H226 lung; NCI-H322M lung; HOP-62 NSCLC; NCI-H460 lung; HOP-92 NSCLC; NCI-H522 lung; A549/ATCC NSCLC; 786-0 renal; DU-145 prostate; K-562 leukemia; MALME-3M melanoma; MDA-MB-231 breast; RXF 393 renal; SF-268 CNS; SF-295 CNS; SF-539 CNS; UACC-257 melanoma; M14 melanoma; COLO 205 colon.
Holding throughout (assay): NCI-60 one-dose screen, 48 h (100 = growth as untreated, 0 = no growth, -100 = all killed)
What all share (conditions): 10 µM unless noted

Take `COc1cccc(-c2nc3sccn3c2-c2ccnc(NCCNS(=O)(=O)c3c(Cl)cccc3Cl)c2)c1`: the growth in the assay on NCI-H226 lung was 57.4%; with NCI-H322M lung, 87.4%; in the assay with HOP-62 NSCLC, 88.4%; in the assay with NCI-H460 lung it was 61%; with HOP-92 NSCLC, 43%; in the assay with NCI-H522 lung, 60.5%. Besides, the growth in the assay on A549/ATCC NSCLC was 47.1%; in the assay on 786-0 renal, 62.6%; in the assay on DU-145 prostate it was 63%; with K-562 leukemia, 29.3%; in the assay on MALME-3M melanoma it was 77.8%; in the assay with MDA-MB-231 breast, 76.7%. Also, the growth in the assay on RXF 393 renal was 69.9%; with SF-268 CNS, 26.1%; with SF-295 CNS it was 60.7%; with SF-539 CNS, 85.9%; in the assay with UACC-257 melanoma, 85.1%; in the assay on M14 melanoma it was 57.7%.
Take `C(=C\c1nc2ccccc2[nH]1)/c1nc2ccccc2[nH]1`: the growth was 92.6% in the assay with NCI-H226 lung; 98.6% in the assay with NCI-H322M lung; 110% with HOP-62 NSCLC; 103% with NCI-H460 lung; 95% in the assay with HOP-92 NSCLC; 98% in the assay on NCI-H522 lung. Further, the growth with A549/ATCC NSCLC is 99.1%; in the assay with 786-0 renal, 113%; in the assay with DU-145 prostate, 107%; in the assay on K-562 leukemia, 90%; in the assay on MDA-MB-231 breast, 90.4%; in the assay with RXF 393 renal, 122%. Further, the growth was 110% in the assay on SF-268 CNS; 100% with SF-295 CNS; 104% in the assay with SF-539 CNS; 86.6% in the assay on UACC-257 melanoma; 100% in the assay with M14 melanoma.
On to `Cc1ccc(O)c(C(=O)c2ccccc2Cl)c1`, for which the growth is 100% with NCI-H226 lung; 109% in the assay with NCI-H322M lung; 98.3% in the assay with HOP-62 NSCLC; 109% with NCI-H460 lung; 112% in the assay on HOP-92 NSCLC; 102% in the assay on NCI-H522 lung. Further, the growth in the assay with A549/ATCC NSCLC is 104%; in the assay on 786-0 renal, 99.1%; in the assay with COLO 205 colon it was 138%; with DU-145 prostate it was 126%; in the assay on K-562 leukemia it was 91.4%; with MALME-3M melanoma it was 106%. In addition, the growth was 109% in the assay on MDA-MB-231 breast; 104% in the assay with RXF 393 renal; 104% in the assay with SF-268 CNS; 94.6% with SF-295 CNS; 96% in the assay on SF-539 CNS; 108% in the assay on UACC-257 melanoma.
Consider `CC/C=C/[C@@H]1C=C[C@@H]2CCC[C@H]2[C@@H]1CC[C@H](O)[C@H](C)N`, for which the growth in the assay on NCI-H226 lung is 91.5%; in the assay with NCI-H322M lung, -35.4% (active); with HOP-62 NSCLC, -89.7% (active); with NCI-H460 lung, -83.1% (active); in the assay with HOP-92 NSCLC it was 12%; in the assay on NCI-H522 lung, -56.9% (active). Moreover, the growth with A549/ATCC NSCLC was 3.8% (active); in the assay with 786-0 renal it was -92.4% (active); with DU-145 prostate it was -12.9% (active); in the assay on K-562 leukemia it was -18.6% (active); with MALME-3M melanoma, -80.2% (active); in the assay on MDA-MB-231 breast, -22.5% (active). Moreover, the growth in the assay on SF-268 CNS is 29.2%; in the assay with SF-295 CNS, -71.3% (active); with SF-539 CNS it was -67.6% (active); in the assay with UACC-257 melanoma, -71.5% (active); in the assay with M14 melanoma it was -76.4% (active).
With `COC1=CC(c2ccc[nH]2)=N/C1=C\c1[nH]c(C)c(C(=O)OCCn2cc(CCC[C@@H]3Cc4cc(O)ccc4C4CC[C@]5(C)[C@@H](O)CC[C@H]5C43)nn2)c1C` (stereo not given in full), the growth in the assay on NCI-H226 lung was 85.7%; in the assay with NCI-H322M lung, 82%; in the assay with HOP-62 NSCLC it was 88.6%; in the assay on NCI-H460 lung it was 53.3%; in the assay on HOP-92 NSCLC it was 67.8%; with NCI-H522 lung it was 92.1%. The growth was 82.2% with A549/ATCC NSCLC; 62.5% in the assay on 786-0 renal; 50.1% in the assay with DU-145 prostate; 51.9% in the assay with K-562 leukemia; 131% with MALME-3M melanoma; 60.1% in the assay on RXF 393 renal. Also, the growth in the assay on SF-268 CNS is 69.9%; in the assay on SF-295 CNS, 96.1%; in the assay with SF-539 CNS, 64.2%; in the assay with UACC-257 melanoma, 96.4%.
As to `CCOC(=O)c1ccc(NC(=O)CCCN(CC)CC)cc1`, the growth with NCI-H226 lung was 103%; in the assay on NCI-H322M lung it was 92.4%; in the assay on HOP-62 NSCLC, 101%; with NCI-H460 lung, 107%; in the assay with HOP-92 NSCLC it was 78%; in the assay on NCI-H522 lung, 63.6%. Besides, the growth in the assay on A549/ATCC NSCLC is 90.5%; in the assay with 786-0 renal, 87.2%; with DU-145 prostate, 105%; in the assay with K-562 leukemia it was 97.7%; in the assay with MALME-3M melanoma it was 98.5%; with MDA-MB-231 breast it was 114%. In addition, the growth was 130% in the assay with RXF 393 renal; 104% in the assay on SF-268 CNS; 103% in the assay on SF-295 CNS; 103% in the assay with SF-539 CNS; 108% with UACC-257 melanoma.
Consider `CCOC(=O)C1=C(C)NC(SCc2nnc(-c3ccc(Cl)cc3)o2)=NC1c1ccc(Cl)cc1Cl` (stereo not given), for which the growth with NCI-H226 lung is 79%; in the assay on NCI-H322M lung, 78.9%; with HOP-62 NSCLC, 82.5%; with NCI-H460 lung it was 59.2%; in the assay on HOP-92 NSCLC, 26.4%; in the assay with NCI-H522 lung, 50.2%. Also, the growth in the assay on A549/ATCC NSCLC is 53.5%; in the assay on 786-0 renal, 65.2%; with DU-145 prostate, 73.1%; in the assay on MALME-3M melanoma, 72.8%; in the assay with MDA-MB-231 breast, 41.7%; in the assay on RXF 393 renal, 43.4%. Also, the growth is 73.8% in the assay on SF-268 CNS; 47.2% with SF-295 CNS; 86.4% in the assay with SF-539 CNS; 68.1% with UACC-257 melanoma; 65.2% in the assay on M14 melanoma.
As for `CCCCOc1nc2ccc(Cl)cc2cc1/C=C/C(=O)/C=C1/CC(c2cc3cc(Cl)ccc3nc2OCCCC)Nc2ccccc2N1` (stereo not given), the growth was 90.8% in the assay with NCI-H226 lung; 103% in the assay on NCI-H322M lung; 94.8% in the assay on HOP-62 NSCLC; 85% in the assay on NCI-H460 lung; 77.3% in the assay with HOP-92 NSCLC; 90.4% in the assay with NCI-H522 lung. For the same compound, the growth is 94.2% with A549/ATCC NSCLC; 99.1% in the assay with 786-0 renal; 90.9% in the assay on COLO 205 colon; 103% with DU-145 prostate; 91.7% in the assay on K-562 leukemia; 79.4% with MALME-3M melanoma. For the same compound, the growth in the assay on MDA-MB-231 breast was 81%; with SF-268 CNS, 97.9%; in the assay with SF-295 CNS, 96.2%; in the assay with SF-539 CNS, 91.9%; with UACC-257 melanoma, 100%.
With `Cc1ccc(/C(=N\N=C(N)N)c2ccccc2)cc1`, the growth is -4.14% (active) in the assay with NCI-H226 lung; 56.6% in the assay on NCI-H322M lung; -30.4% (active) in the assay on HOP-62 NSCLC; 2.74% (active) in the assay on NCI-H460 lung; 27.3% with HOP-92 NSCLC; -11.8% (active) in the assay on NCI-H522 lung. In addition, the growth in the assay on A549/ATCC NSCLC was 16.9%; with 786-0 renal, -70.3% (active); in the assay on DU-145 prostate, 10.4%; in the assay with K-562 leukemia it was 0.175% (active); in the assay on MALME-3M melanoma, 61.8%; in the assay on MDA-MB-231 breast it was 2.26% (active). The growth is 10.4% in the assay on RXF 393 renal; 36.1% with SF-268 CNS; 1.44% (active) in the assay with SF-295 CNS; -24.2% (active) in the assay on SF-539 CNS; 59% with UACC-257 melanoma; -43.5% (active) in the assay with M14 melanoma.
